Data on 40 compounds can be found in the supplement of paper PMC9177965.

Values joined by “and” are separate entries in the source; they are usually repeats but may differ in a detail not shown here. Equal values may be shown once.

For the test, the system named is HT29 RNF43 G659fs (RNF43 659mut, CRISPR-edited). Description: cell viability activity relative to DMSO (negative = inhibition); higher = more viable cells (less growth inhibition). As to conditions: 5 µM; 96 h. As for the experimental part:
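Broad Repurposing Library primary screen at a single dose of 5 uM. HT29 sg-Ctrl and HT29 RNF43 G659fs CRISPR-edited isogenic cells were seeded at 2500 cells/well in 384-well plates in duplicate and treated for 96 h. Viability was read by CellTiter-Glo and reported as % activity relative to DMSO, with MG132 as the positive control (negative = growth inhibition).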
In the case of `CCCS(=O)(=O)Nc1ccc(F)c(C(=O)c2c[nH]c3ncc(Cl)cc23)c1F`, the cell viability activity is -46.8%.

As for `CC(C)(C)c1cnc(CSc2cnc(NC(=O)C3CCNCC3)s2)o1`, the cell viability activity is -81.8%.

As to `CN(C)CCN1C(=O)c2cccc3cc(N)cc(c23)C1=O`, the cell viability activity is -53.7%.

For the compound `Clc1ccccc1CNCC1CCC(CNCc2ccccc2Cl)CC1` (stereo not given), the cell viability activity was -26.3%.

Regarding `COc1c/c(=C2\C=c3ccccc3=N2)[nH]/c1=C\c1[nH]c(C)cc1C`, the cell viability activity was -93.8%.

On to `Clc1ccc(C2(c3ccc(-c4cn[nH]c4)cc3)CCNCC2)cc1`, for which the cell viability activity was -71.5%.

As to `CN(C)C(=S)SC(=S)N(C)C`, the cell viability activity was -30.9%.

Consider `COC(=O)C1=C(C#N)NC(C)=C(C(=O)OC(C)C)C1c1cccc([N+](=O)[O-])c1` (stereo not given), for which the cell viability activity was -44.7%.

As for `COc1ccc2[nH]c3c(-c4cccc5ccccc45)nccc3c2c1`, the cell viability activity was -69.1%.

Regarding `CCN(CC)Cc1ccc2cc(COC(=O)Nc3ccc(C(=O)NO)cc3)ccc2c1`, the cell viability activity was -91.4%.

As for `CCCC1(CCC)CCC2(CCN(CCCN(CC)CC)C2)CC1`, the cell viability activity was -96.4%.

Take `COCCOC(=O)C1=C(C)NC(C)=C(C(=O)OC/C=C/c2ccccc2)C1c1cccc([N+](=O)[O-])c1` (stereo not given): the cell viability activity is -57.6%.

`Cn1c(=O)n(-c2ccc(C(C)(C)C#N)cc2)c2c3cc(-c4cnc5ccccc5c4)ccc3ncc21`: the cell viability activity was -56.8%.

Consider `CCN(CC)CCN(Cc1ccc(-c2ccc(C(F)(F)F)cc2)cc1)C(=O)Cn1c(SCc2ccc(F)cc2)nc(=O)c2c1CCC2`, for which the cell viability activity is -96.2%.

With `CC[C@@]1(O)C(=O)OCc2c1cc1n(c2=O)Cc2c-1nc1cc(F)c(C)c3c1c2[C@@H](N)CC3`, the cell viability activity is -91.7%.

Consider `Cn1c(=O)c(F)c(Nc2ccc(I)cc2F)c2c(=O)n(C[C@@H](O)CO)cnc21`, for which the cell viability activity is -86.8%.

In the case of `CNCc1ccc(-c2cc(-c3nc(-c4ccc(S(=O)(=O)C(C)C)cc4)cnc3N)on2)cc1`, the cell viability activity was -78.3%.

For `CCOc1cc(C(=O)N2CCC(N3CCN(C)CC3)CC2)ccc1Nc1ncc2c(n1)N(C1CCCC1)c1ccccc1C(=O)N2C`, the cell viability activity was -64.4%.

On to `CCc1c2c(nc3ccc(O)cc13)-c1cc3c(c(=O)n1C2)COC(=O)[C@]3(O)CC`, for which the cell viability activity was -84%.

As to `CC(C)(C)c1ccc(C(=O)CCCN2CCC(OC(c3ccccc3)c3ccccc3)CC2)cc1`, the cell viability activity was -79.7%.

Regarding `CN[C@H](C(=O)N[C@H](C(=O)N(C)[C@H](/C=C(\C)C(=O)O)C(C)C)C(C)(C)C)C(C)(C)c1ccccc1`, the cell viability activity was -56.6%.

With `CC(CN1c2ccccc2Sc2ccccc21)N(C)C` (stereo not given), the cell viability activity was -40.7%.

`CCN1CCN(Cc2ccc(Nc3ncc(F)c(-c4cc(F)c5nc(C)n(C(C)C)c5c4)n3)nc2)CC1`: the cell viability activity is -49.8%.

As for `O=C(CCCCCCC(=O)Nc1ccccc1)NO`, the cell viability activity is -85.7%.

As to `CC[C@H](C)[C@@H]([C@@H](CC(=O)N1CCC[C@H]1[C@H](OC)[C@@H](C)C(=O)N[C@@H](Cc1ccccc1)c1nccs1)OC)N(C)C(=O)[C@@H](NC(=O)[C@H](C(C)C)N(C)C)C(C)C`, the cell viability activity was -55.7%.

In the case of `CC(C)=CCC/C(C)=C/CC/C(C)=C/CSc1ccccc1C(N)=O`, the cell viability activity is -26.6%.

Take `CCOc1ccc(Cc2nccc3cc(OCC)c(OCC)cc23)cc1OCC`: the cell viability activity is -32.7%.

As for `CC[C@H](CC#N)OC(=O)N[C@@H](C)c1cccc(NC(=O)Nc2ccc(-c3cnco3)c(OC)c2)c1`, the cell viability activity was -66.2%.

In the case of `O=C(c1ccc(F)c(F)c1Nc1ccc(I)cc1F)N1CC(O)([C@@H]2CCCCN2)C1`, the cell viability activity is -86.8%.

Turning to `CC(=O)NCC(=O)N1[C@@H]2CC[C@H]1c1ccc(Nc3ncc(C(F)(F)F)c(NC4CCC4)n3)cc12`, the cell viability activity is -41.1%.

Consider `CCNC(=O)c1noc(-c2cc(C(C)C)c(O)cc2O)c1-c1ccc(CN2CCOCC2)cc1`, for which the cell viability activity is -86.6%.

Regarding `O=C(NOC[C@H](O)CO)c1ccc(F)c(F)c1Nc1ccc(I)cc1F`, the cell viability activity is -81.1%.

On to `CC(C)C[C@H](NC(=O)CNC(=O)c1cc(Cl)ccc1Cl)B(O)O`, for which the cell viability activity is -94.3%.

Consider `CCCCCCCCCCC(CO)CCCCCCCC` (stereo not given), for which the cell viability activity was -65.4%.

For `COc1cccc2c1C(=O)c1c(O)c3c(c(O)c1C2=O)C[C@@](O)(C(=O)CO)C[C@@H]3O[C@H]1C[C@H](N)[C@H](O)[C@H](C)O1`, the cell viability activity is -94% and -83.9%.

Take `N#Cc1ccncn1`: the cell viability activity was -26.7%.

On to `CN(Cc1cnc2nc(N)nc(N)c2n1)c1ccc(C(=O)N[C@@H](CCC(=O)O)C(=O)O)cc1`, for which the cell viability activity is -67.9%.

`C[C@H](Nc1ncnc2nc[nH]c12)c1cc2cccc(Cl)c2c(=O)n1-c1ccccc1`: the cell viability activity was -24.4%.

Regarding `CCN(CC)CCOCCOC(=O)C(CC)(CC)c1ccccc1`, the cell viability activity is -31%.

`Oc1c(Cl)cc(Cl)c(Cl)c1Cc1c(O)c(Cl)cc(Cl)c1Cl`: the cell viability activity is -49%.
